Test results reported in PubChem BioAssay (EPA / NIEHS).
Records with an inconclusive call do not appear. Active and inactive are the calls of the source. How the source made its calls, unless noted: active means hit-call score of the fitted dose curve at least 0.9, where 1 is the maximum; inconclusive means response in the unintended direction; inactive means score below 0.9.

Columns and labels:
[1] = biological target: Oxysterols receptor LXR-alpha (Homo sapiens) (UniProt Q13133); assay: ATG_LXRa_TRANS: Attagene TRANS-FACTORIAL HepG2 Assay for human Liver X Receptor alpha (LXRa) (AID 2282980); conditions: HepG2 Attagene TRANS reporter, LXRa transactivation
Outline: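 In this multiplexed TRANS system, compounds act on HepG2 cells carrying GAL4-UAS reporter units and a receptor-GAL4 fusion for 24 h. Induced reporter RNA is amplified, fluorescently labelled and sized by capillary electrophoresis, with DMSO as baseline.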

[2] = biological target: Nuclear receptor subfamily 4 group A member 2 (Homo sapiens) (UniProt P43354); assay: ATG_NURR1_TRANS: Attagene TRANS-FACTORIAL HepG2 Assay for human Nuclear Receptor Related Protein 1 (NURR1) (AID 2282985); conditions: HepG2 Attagene TRANS reporter, mRNA readout
Chain of Nuclear receptor subfamily 4 group A member 2 (Homo sapiens) (P43354 whole entry, looked up): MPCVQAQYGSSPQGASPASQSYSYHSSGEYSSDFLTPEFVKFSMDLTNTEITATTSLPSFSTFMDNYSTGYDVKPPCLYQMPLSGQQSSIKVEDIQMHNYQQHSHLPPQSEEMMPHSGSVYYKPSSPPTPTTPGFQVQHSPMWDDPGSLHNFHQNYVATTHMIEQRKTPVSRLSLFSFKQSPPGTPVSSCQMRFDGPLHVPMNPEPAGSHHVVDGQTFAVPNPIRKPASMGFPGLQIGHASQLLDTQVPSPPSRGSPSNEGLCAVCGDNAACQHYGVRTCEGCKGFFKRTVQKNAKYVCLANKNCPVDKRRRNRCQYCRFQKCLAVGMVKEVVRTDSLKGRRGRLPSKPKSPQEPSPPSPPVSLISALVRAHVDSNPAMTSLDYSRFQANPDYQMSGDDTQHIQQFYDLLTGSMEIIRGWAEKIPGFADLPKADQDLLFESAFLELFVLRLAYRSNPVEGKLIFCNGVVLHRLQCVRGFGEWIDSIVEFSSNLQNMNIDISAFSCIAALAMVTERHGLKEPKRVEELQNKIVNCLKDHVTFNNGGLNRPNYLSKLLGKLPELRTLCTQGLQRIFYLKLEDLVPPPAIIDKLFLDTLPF
Outline: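 Cells: HepG2, transiently transfected. Exposure: 24 h. Detection: fluorescence of labelled RT-PCR products separated by capillary electrophoresis; upward fit versus DMSO.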

[3] = biological target: Peroxisome proliferator-activated receptor gamma (Homo sapiens) (UniProt P37231); assay: ATG_PPARg_TRANS: Attagene TRANS-FACTORIAL HepG2 Assay for human Peroxisome Proliferator-activated Receptor-gamma (PPARg) (AID 2283007)
Chain of Peroxisome proliferator-activated receptor gamma (Homo sapiens) (P37231 whole entry, looked up, the tested form may be a part): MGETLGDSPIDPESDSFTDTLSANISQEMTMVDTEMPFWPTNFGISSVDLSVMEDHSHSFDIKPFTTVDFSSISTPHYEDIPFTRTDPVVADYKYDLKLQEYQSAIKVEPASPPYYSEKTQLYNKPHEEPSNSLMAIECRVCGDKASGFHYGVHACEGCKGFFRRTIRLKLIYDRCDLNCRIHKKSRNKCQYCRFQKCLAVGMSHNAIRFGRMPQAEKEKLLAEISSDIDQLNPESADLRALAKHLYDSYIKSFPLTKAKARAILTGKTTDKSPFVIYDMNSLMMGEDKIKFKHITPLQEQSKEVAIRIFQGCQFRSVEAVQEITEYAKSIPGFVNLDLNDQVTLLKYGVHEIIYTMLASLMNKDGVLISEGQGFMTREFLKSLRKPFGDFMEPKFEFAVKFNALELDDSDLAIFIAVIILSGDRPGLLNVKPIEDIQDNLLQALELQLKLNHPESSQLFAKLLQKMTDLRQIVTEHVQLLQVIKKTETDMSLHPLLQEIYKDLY
Outline: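 Read-out: reporter mRNA induction, detected by fluorescence after RT-PCR and capillary electrophoresis. Transiently transfected human HepG2 liver cells carrying a chimeric NR-Gal4 construct were dosed for 24 h; activity was fitted upward relative to DMSO.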

[4] = biological target: Retinoic acid receptor RXR-alpha (Homo sapiens) (UniProt P19793); assay: ATG_RXRa_TRANS: Attagene TRANS-FACTORIAL HepG2 Assay for human Retinoid X Receptor alpha (RXRa) (AID 2283012)
Chain of Retinoic acid receptor RXR-alpha (Homo sapiens) (P19793 whole entry, looked up, the tested form may be a part): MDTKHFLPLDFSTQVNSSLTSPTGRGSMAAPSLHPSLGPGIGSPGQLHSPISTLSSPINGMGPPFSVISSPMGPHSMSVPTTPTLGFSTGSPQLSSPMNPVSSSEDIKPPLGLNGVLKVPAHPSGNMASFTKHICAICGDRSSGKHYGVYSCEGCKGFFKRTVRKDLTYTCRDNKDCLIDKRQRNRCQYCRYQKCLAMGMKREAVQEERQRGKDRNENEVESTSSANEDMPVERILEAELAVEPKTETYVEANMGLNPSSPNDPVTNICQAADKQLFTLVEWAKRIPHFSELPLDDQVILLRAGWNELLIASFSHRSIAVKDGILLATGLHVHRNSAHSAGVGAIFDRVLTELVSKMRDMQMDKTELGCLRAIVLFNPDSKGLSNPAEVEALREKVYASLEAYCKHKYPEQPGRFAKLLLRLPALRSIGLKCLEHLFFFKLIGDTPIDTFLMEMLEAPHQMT
Outline: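 HepG2 cells transiently transfected with multiplexed GAL4-UAS reporter units and chimeric NR-GAL4 fusions, dosed 24 h. Reporter mRNA measured by RT-PCR, FAM labelling, HpaI digestion and capillary electrophoresis; gain-of-signal fitted relative to DMSO baseline.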

[5] = biological target: human Thyroid Receptor alpha (THRa1), THRA (gene 7067) (UniProt P10827); assay: ATG_THRa1_TRANS: Attagene TRANS-FACTORIAL HepG2 Assay for human Thyroid Receptor alpha (THRa1) (AID 2283014)
Outline: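 Measured here is mRNA from a GAL4-UAS reporter in transfected HepG2 cells carrying a Gal4-fused receptor, 24 h post-dose. DMSO served as negative control and baseline.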

[6] = biological target: human Vitamin D Receptor (VDR), VDR (gene 7421) (UniProt P11473); assay: ATG_VDR_TRANS: Attagene TRANS-FACTORIAL HepG2 Assay for human Vitamin D Receptor (VDR) (AID 2283022)
Chain of human Vitamin D Receptor (VDR), VDR (gene 7421) (P11473 whole entry, looked up): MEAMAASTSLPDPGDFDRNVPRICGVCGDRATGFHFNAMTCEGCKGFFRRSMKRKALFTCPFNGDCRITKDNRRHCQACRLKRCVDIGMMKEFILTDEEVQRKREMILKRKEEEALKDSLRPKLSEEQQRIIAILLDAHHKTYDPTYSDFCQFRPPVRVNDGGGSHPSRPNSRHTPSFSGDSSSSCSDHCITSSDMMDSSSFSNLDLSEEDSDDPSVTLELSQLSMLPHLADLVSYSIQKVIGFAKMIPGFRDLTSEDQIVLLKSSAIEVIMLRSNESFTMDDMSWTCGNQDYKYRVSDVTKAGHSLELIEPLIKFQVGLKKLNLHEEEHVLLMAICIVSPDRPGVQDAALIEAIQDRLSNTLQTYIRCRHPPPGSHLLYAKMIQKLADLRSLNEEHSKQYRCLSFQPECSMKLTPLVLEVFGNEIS
Outline: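 Multiplexed TRANS reporter in HepG2; 24 h treatment; reporter mRNA by RT-PCR plus capillary electrophoresis; upregulation scored relative to DMSO.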

[7] = ATG_XTT_Cytotoxicity: Cytotoxicity Assessment in the Attagene TRANS-FACTORIAL HepG2 Assay (AID 2283584)
Outline: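 24 h chemical exposure of reporter-transfected HepG2; XTT signal loss vs DMSO indicates cytotoxicity.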

[8] = TOX21_p53_BLA_p3_viability: Viability Assessment in the Tox21 HCT-116 p53 Agonism Beta-lactamase Assay, Phase 3 (AID 2283593);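 further: cells exposed to compound for 16 h before reading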
Outline: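 Cellular ATP was quantified by CellTiter-Glo luminescence, read after 30 min at room temperature. Beforehand, HCT116 cells (4000/well) received compound 5 h post-seeding, 217-fold diluted from DMSO, then incubated 16 h at 37C.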

[9] = ACEA_ER_AUC_viability: ACEA Biosciences xCELLigence Real-Time Cell Analysis on Estrogen Receptor Agonism for Viability (AID 2283782);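 further: continuous compound exposure with impedance area under curve over 80 h; hit means loss of impedance signal meaning reduced cell growth or viability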
Outline: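 T-47D; phenol red-free RPMI1640 + 10% CS-FBS; 8 conc., 1:4 serial, max 100 uM final, ≤0.5% DMSO; n = 2; continuous exposure; impedance monitored to 80 h post-dose; AUC vs DMSO.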

[10] = CCTE_Harrill_HTTr_Viability_MCF7: CCTE's 6-hour Cell Viability Assessment for the High-Throughput Transcriptomics (HTTr) Platform, in MCF-7 cells cultured in DMEM + 10% fetal bovine serum, Harrill Lab (AID 2284010; active means hit-call score of the fitted dose curve at least 0.9, where 1 is the maximum; inactive means score below 0.9)
Outline: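 Membrane integrity was scored by high-content imaging of propidium iodide dye exclusion after a 6 h exposure across an eight-point dilution series. Data were fitted bidirectionally relative to DMSO as negative control and baseline.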

[11] = CCTE_Harrill_HTTr_Apoptosis_MCF7: CCTE's 6-hour Apoptosis Assessment for the High-Throughput Transcriptomics (HTTr) Platform, in MCF-7 cells cultured in DMEM + 10% fetal bovine serum, Harrill Lab (AID 2284011; active means hit-call score of the fitted dose curve at least 0.9, where 1 is the maximum; inactive means score below 0.9)
Outline: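 Apoptosis in MCF-7 cells grown in DMEM with 10% fetal bovine serum was scored after a six hour exposure by high content imaging of caspase-3/7 activation (CellEvent Caspase 3/7 Green), with DMSO serving as negative control and baseline.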

[12] = biological target: Glucocorticoid receptor (Homo sapiens) (UniProt P04150); assay: ATG_GR_TRANS: Attagene TRANS-FACTORIAL HepG2 Assay for human Glucocorticoid Receptor (GR) (AID 2282978); conditions: HepG2 Attagene TRANS GR reporter, mRNA transcription;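 further: activators score as hits since higher reporter transcript over DMSO is fitted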
Outline: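 Transient MRTU transfection of HepG2 (GAL4-UAS reporters, exogenous NR-GAL4 chimeras), 24 h dosing. Readout: reporter transcript via RT-PCR + capillary electrophoresis fluorescence. Positive direction vs DMSO baseline.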

[13] = biological target: Bile acid receptor (Homo sapiens) (UniProt Q96RI1); assay: ATG_IR1_CIS: Attagene CIS-FACTORIAL HepG2 Assay for human Nuclear Receptor Subfamily 1 Group H Member 4 (NR1H4), IR1 submotif (AID 2282946; active means hit-call score of the fitted dose curve at least 0.9, where 1 is the maximum; inactive means score below 0.9); conditions: IR1 reporter transcription, actives raise or lower the signal
Chain of Bile acid receptor (Homo sapiens) (Q96RI1 whole entry, looked up, the tested form may be a part): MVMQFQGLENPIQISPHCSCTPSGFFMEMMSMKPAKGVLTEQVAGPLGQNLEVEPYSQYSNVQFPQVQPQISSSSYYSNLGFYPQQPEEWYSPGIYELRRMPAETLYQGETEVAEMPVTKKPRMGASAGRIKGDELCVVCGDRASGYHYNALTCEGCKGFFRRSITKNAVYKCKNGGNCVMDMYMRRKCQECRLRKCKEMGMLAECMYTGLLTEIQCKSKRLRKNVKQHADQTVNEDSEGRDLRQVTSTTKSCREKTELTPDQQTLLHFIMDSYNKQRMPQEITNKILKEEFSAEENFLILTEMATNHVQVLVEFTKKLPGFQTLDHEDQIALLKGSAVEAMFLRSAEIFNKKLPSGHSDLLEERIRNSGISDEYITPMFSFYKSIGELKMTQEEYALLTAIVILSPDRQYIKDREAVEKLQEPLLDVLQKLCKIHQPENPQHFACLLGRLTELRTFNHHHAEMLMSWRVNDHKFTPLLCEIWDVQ
Outline: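 Cells (human HepG2) carry transiently transfected cis-promoter reporter transcription units. Compounds are incubated 24 h, total RNA is reverse-transcribed and amplified, and labelled fragments are resolved by capillary electrophoresis. Curves use DMSO as baseline.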

[14] = biological target: Oxysterols receptor LXR-beta (Homo sapiens) (UniProt P55055); assay: ATG_LXRb_TRANS: Attagene TRANS-FACTORIAL HepG2 Assay for human Liver X Receptor beta (LXRb) (AID 2282981); conditions: HepG2 Attagene TRANS GAL4-LXRb reporter, mRNA
Chain of Oxysterols receptor LXR-beta (Homo sapiens) (P55055 whole entry, looked up, the tested form may be a part): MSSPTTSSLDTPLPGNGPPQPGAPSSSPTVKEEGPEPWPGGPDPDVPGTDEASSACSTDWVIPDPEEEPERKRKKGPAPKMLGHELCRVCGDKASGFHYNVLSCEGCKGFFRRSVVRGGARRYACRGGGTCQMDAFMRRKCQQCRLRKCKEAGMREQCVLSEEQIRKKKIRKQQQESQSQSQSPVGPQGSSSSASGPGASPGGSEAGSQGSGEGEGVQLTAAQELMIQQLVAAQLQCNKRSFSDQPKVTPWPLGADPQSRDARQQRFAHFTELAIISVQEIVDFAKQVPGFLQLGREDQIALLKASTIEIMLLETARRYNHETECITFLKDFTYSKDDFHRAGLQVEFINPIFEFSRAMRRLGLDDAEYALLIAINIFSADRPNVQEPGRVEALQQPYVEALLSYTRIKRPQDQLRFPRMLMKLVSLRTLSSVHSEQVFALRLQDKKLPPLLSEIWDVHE
Outline: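 Cells: HepG2, transiently transfected with GAL4-UAS reporter units plus LXRb-Gal4 fusion. Treatment: 24 h. Detection: reporter mRNA by RT-PCR, 6-FAM labelling, HpaI digestion, capillary electrophoresis.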

[15] = biological target: human Peroxisome Proliferator-activated Receptor alpha (PPARa), PPARA (gene 5465) (UniProt Q07869); assay: ATG_PPARa_TRANS: Attagene TRANS-FACTORIAL HepG2 Assay for human Peroxisome Proliferator-activated Receptor alpha (PPARa) (AID 2283001)
Chain of human Peroxisome Proliferator-activated Receptor alpha (PPARa), PPARA (gene 5465) (Q07869 whole entry, looked up, the tested form may be a part): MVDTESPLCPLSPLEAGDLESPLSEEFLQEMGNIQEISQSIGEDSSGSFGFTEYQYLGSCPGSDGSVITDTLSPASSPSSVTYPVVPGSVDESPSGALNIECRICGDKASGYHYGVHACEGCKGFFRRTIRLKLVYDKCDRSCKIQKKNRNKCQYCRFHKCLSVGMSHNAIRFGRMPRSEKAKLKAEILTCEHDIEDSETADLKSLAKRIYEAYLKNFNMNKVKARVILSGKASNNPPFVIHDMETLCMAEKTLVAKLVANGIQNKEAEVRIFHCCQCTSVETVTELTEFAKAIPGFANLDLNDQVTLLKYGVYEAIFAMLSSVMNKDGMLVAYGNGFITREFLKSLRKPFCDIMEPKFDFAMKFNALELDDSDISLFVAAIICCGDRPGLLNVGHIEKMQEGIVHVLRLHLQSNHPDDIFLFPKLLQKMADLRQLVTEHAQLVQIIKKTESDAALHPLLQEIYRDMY
Outline: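 Reporter transcripts from GAL4-UAS units in transfected HepG2 were quantified 24 h after dosing. Detection used reverse transcription, PCR, fluorescent primer extension and capillary electrophoresis, with DMSO as baseline.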

[16] = TOX21_p53_BLA_p4_viability: Viability Assessment in the Tox21 HCT-116 p53 Agonism Beta-lactamase Assay, Phase 4 (AID 2283597);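 further: hits lower the luminescence signal meaning cytotoxicity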
Outline: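 Luminescent ATP readout (CellTiter-Glo, 30 min, room temperature) in the same wells as the p53 bla ratio. HCT116 cells were treated for 16 h at 37C with DMSO-dissolved compounds.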

[17] = biological target: Nuclear receptor subfamily 1 group I member 3 (Homo sapiens) (UniProt Q14994); assay: ATG_CAR_TRANS: Attagene TRANS-FACTORIAL HepG2 Assay for human Constitutive Androstane Receptor (CAR) (AID 2282969); conditions: HepG2 Attagene TRANS-FACTORIAL CAR reporter;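 further: activators raise reporter mRNA above DMSO so AC50 marks induction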
Chain of Nuclear receptor subfamily 1 group I member 3 (Homo sapiens) (Q14994 whole entry, looked up, the tested form may be a part): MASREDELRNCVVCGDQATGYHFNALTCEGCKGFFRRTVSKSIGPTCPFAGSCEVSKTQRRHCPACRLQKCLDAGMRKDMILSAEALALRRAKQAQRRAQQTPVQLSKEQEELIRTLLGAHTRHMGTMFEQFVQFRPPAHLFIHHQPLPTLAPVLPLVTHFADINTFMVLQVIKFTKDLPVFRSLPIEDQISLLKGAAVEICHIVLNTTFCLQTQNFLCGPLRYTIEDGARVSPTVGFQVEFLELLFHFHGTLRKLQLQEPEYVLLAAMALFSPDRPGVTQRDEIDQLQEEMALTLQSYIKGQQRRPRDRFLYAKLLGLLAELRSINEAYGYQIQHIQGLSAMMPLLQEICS
Outline: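 Readout is reporter mRNA induction, quantified by fluorescent primer extension and capillary electrophoresis after RT-PCR. Cells were HepG2 transiently carrying chimeric NR-Gal4 constructs with GAL4-UAS reporters, treated for 24 h; activity scored upward from DMSO.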

[18] = biological target: human RAR-related Orphan Receptor beta (RORb), RORB (gene 6096) (UniProt Q92753); assay: ATG_RORb_TRANS: Attagene TRANS-FACTORIAL HepG2 Assay for human RAR-related Orphan Receptor beta (RORb) (AID 2283010)
Chain of human RAR-related Orphan Receptor beta (RORb), RORB (gene 6096) (Q92753 whole entry, looked up, the tested form may be a part): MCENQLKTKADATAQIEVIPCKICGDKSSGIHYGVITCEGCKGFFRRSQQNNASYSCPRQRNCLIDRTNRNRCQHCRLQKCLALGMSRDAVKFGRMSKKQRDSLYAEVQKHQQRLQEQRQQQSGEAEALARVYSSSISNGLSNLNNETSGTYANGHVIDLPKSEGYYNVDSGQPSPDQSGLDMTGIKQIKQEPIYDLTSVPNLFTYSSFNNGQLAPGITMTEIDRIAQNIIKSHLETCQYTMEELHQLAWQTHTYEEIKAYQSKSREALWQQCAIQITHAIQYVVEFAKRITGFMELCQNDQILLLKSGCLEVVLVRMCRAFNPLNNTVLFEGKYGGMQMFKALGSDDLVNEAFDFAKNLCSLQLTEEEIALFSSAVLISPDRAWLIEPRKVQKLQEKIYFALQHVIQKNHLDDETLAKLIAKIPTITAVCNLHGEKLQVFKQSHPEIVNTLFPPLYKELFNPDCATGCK
Outline: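 HepG2 cells were transiently transfected with multiplexed GAL4-UAS reporter units expressing chimeric nuclear receptor–GAL4 proteins, then dosed for 24 h. Reporter mRNA was quantified by RT-PCR with fluorescent labelling and capillary electrophoresis; gain of signal was fitted relative to DMSO.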

[19] = biological target: human RAR-related Orphan Receptor gamma (RORg), RORC (gene 6097) (UniProt P51449); assay: ATG_RORg_TRANS: Attagene TRANS-FACTORIAL HepG2 Assay for human RAR-related Orphan Receptor gamma (RORg) (AID 2283011)
Chain of human RAR-related Orphan Receptor gamma (RORg), RORC (gene 6097) (P51449 whole entry, looked up, the tested form may be a part): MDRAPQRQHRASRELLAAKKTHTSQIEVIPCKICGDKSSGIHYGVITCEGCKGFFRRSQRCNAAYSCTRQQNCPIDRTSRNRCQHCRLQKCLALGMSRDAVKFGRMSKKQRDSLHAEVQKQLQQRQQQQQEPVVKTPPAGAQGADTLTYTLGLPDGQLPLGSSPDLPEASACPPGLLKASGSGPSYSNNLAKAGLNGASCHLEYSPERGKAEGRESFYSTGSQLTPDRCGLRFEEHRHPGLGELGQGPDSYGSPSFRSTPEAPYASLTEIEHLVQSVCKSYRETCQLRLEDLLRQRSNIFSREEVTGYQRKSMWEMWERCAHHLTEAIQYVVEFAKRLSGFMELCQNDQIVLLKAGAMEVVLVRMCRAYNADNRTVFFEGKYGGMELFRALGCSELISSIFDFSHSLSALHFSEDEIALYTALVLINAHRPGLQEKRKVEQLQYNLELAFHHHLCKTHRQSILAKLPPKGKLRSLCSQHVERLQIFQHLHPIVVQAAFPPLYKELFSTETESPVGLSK
Outline: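 Chimeric RORg-Gal4 transactivation in transfected HepG2; 24 h exposure; RT-PCR/capillary electrophoresis readout of reporter mRNA, DMSO baseline.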

[20] = ATG_PPRE_CIS: Attagene CIS-FACTORIAL HepG2 Assay for human Peroxisome Proliferator-activated Response Element (PPRE) (AID 2282958; active means hit-call score of the fitted dose curve at least 0.9, where 1 is the maximum; inactive means score below 0.9); conditions: HepG2 PPRE cis-element reporter, Attagene transcription factor profiling; actives raise or lower the signal
Outline: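 Read-out: fluorescent reporter mRNA fragments resolved by capillary electrophoresis after RT-PCR. HepG2 cells carried transiently transfected PPRE-driven cis reporter constructs and were dosed for 24 h; gain or loss of signal fitted relative to DMSO.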

Measured: AC50

Nc1ccc(S(=O)(=O)Nc2cnc3ccccc3n2)cc1
inactive: [1] | [2] | [3] | [4] | [5] | [6] | [7] | [8] | [9] | [10] | [11]

N#CCN(CC#N)CCN(CC#N)CC#N
inactive: [12] | [4] | [6] | [7] | [8] | [9]

c1ccc(CNc2ncnc3nc[nH]c23)cc1
inactive: [13] | [12] | [1] | [14] | [15] | [5] | [8] | [16] | [9] | [10] | [11]

CC/C=C\CC1=C(C)CCC1=O
active: [3] 23.9 µM | [9] 92.5 µM
inactive: [17] | [1] | [14] | [15] | [6] | [8]

CC(=O)OC(C)(C)Cc1ccccc1
inactive: [13] | [1] | [14] | [2] | [18] | [19] | [6] | [8] | [9]

CC(C)(Oc1ccc(Cl)cc1)C(=O)O
active: [3] 69.3 µM | [9] 50 µM
inactive: [20] | [1] | [5] | [6] | [7] | [8] | [10] | [11]

CC(C)CC(=O)CC(C)C
inactive: [18] | [19] | [6] | [8] | [16] | [10] | [11]

Cc1cc(-n2nc3ccc(Cl)cc3n2)c(O)c(C(C)(C)C)c1
inactive: [13] | [17] | [12] | [2] | [19] | [8]

Cc1ccccc1S(=O)(=O)O
inactive: [15] | [18] | [4] | [7] | [8] | [16]

CC(C)=CCOC(=O)c1ccccc1
active: [9] 50 µM
not listed: [3] | [10] | [11] | [13] | [15] | [17] | [18] | [20]
inactive: all other assays above

O=C(O)c1ccccc1C(=O)O
inactive: [12] | [14] | [2] | [19] | [5] | [7] | [8] | [16] | [9]

O=C(O)c1nc(Cl)c(Cl)c(Cl)c1Cl
inactive: [12] | [1] | [14] | [2] | [15] | [5] | [6]

CCC(C)NC(N)=O (centres undefined)
inactive: [20] | [17] | [1] | [2] | [18] | [19] | [7] | [16]
active: [9] 50 µM

CC(O)(P(=O)(O)O)P(=O)(O)O
inactive: [1] | [5]

CC=CC(=O)O
inactive: [12] | [19] | [4] | [5] | [7] | [9]
